Results taken from PubChem BioAssay AID1979 (Broad Institute, 2009).
The campaign covered roughly 300,000 compounds. About 1,700 (0.57%) were called active. Inconclusive results (about 2%) are left out. The list comes from a sample in which actives are over-represented; it also holds similar structures and randomly drawn compounds. Values without a mark were called inactive.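 Rule for the calls: active = growth inhibition above about 58% in most replicates (limit read from the data, passing the limit was not always enough); inconclusive = exactly half the replicates above a set limit; inactive = most replicates below a set limit.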

Experiment: C. albicans growth inhibition with fluconazole, primary screen, CaCi-2 strain, Alamar Blue fluorescence (AID 1979);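 note: all wells also contain fluconazole at 8 µg/ml as a sub-toxic cotreatment; 0% = median of DMSO wells and 100% = median of geldanamycin control wells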
Conditions: C. albicans CaCi-2 (fluconazole-resistant clinical isolate) + fluconazole, 48 h, hits give high values, concentration not given here

In the case of Cc1cc2ccccn2c1C(C[N+](=O)[O-])c1c(F)cccc1Cl (stereo not given), the growth inhibition is reported as 88.5% (active).
In the case of Cc1cccc(-n2c(O)c(C=Nc3ccccc3N)c(=O)[nH]c2=O)c1, the growth inhibition is reported as 103% (active).
For CC1=CC(=Cc2sc3ccccc3[n+]2C)C=C(C)O1, the growth inhibition was 103% (active).

Point of comparison: Cc1cccc(-n2c(O)c(/C=N/N3CCOCC3)c(=O)[nH]c2=S)c1, growth inhibition 12.2%. Against it:
- C/C(=N/O)c1ccc2ccc3ccccc3c2c1 — lower, -4.17%
- Cc1nn(-c2ccccc2)c(C)c1NC(=O)COC(=O)Cc1ccccc1 — lower, -2.49%
- O=C(Cc1ccccc1)N1CCN(C2CCCCCC2)CC1 — lower, -12%
- CC1=C(C(=O)Nc2ccccc2)SCCO1 — lower, 0.0228%
- Cc1cccc(-n2c(O)c(C=NC34CN5CN(CN(C5)C3)C4)c(=O)[nH]c2=O)c1 — lower, -4%
- COc1ccccc1C1=NCc2nnc(CSC)n2-c2ccc(Cl)cc21 — lower, 2.88%
- COc1ccc(S(=O)(=O)NCc2ccc(C(=O)N3CCC4(CC3)OCCO4)cc2)cc1 — lower, -9.32%
- CC(C)(C)c1ccc(OC(=O)N2CCCCC2)cc1 — lower, 11.1%
- C=CCN1C(=O)NC(=O)/C(=C/c2ccc(OCC(=O)Nc3ccc(C)cc3)cc2)C1=O — lower, -16.2%
- CNCC(O)c1cc(F)c(OCc2ccccc2)c(OCc2ccccc2)c1F (stereo not given) — lower, -32.5%
- COc1ccccc1NC(=O)N1C[C@@H]2C[C@@H](C1)c1cccc(=O)n1C2 — lower, 7.25%
